Test results: PubChem BioAssay AID624330 (Southern Research Specialized Biocontainment Screening …, 2012)
Screen size: about 340,000 compounds; about 2,100 (0.62%) were called active.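 How the source made its calls: active means first-screen hits whose inhibition reached a set limit at any dose in the follow-up dose series; inconclusive means inhibition above the set first-screen limit but never retested; inactive means the rest.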 Not all results are given here. Results with a measured potency or affinity are listed apart.

Target: Rac GTPase-activating protein 1 (Homo sapiens) (UniProt Q9H0H5)
Test: MgcRacGAP GTPase-activating activity inhibitors, confirmation, biochemical, ADP Hunter fluorescence, primary and confirmatory (AID 624330);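 further: fluorescence reports GDP produced by GAP-driven GTP hydrolysis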
Details: MgcRacGAP-stimulated Rac1 GTP hydrolysis, at 30 µM, active compounds read high, GST-tagged Rac1 F28L mutant substrate

Sequence of Rac GTPase-activating protein 1 (Homo sapiens) (Q9H0H5 whole entry, looked up): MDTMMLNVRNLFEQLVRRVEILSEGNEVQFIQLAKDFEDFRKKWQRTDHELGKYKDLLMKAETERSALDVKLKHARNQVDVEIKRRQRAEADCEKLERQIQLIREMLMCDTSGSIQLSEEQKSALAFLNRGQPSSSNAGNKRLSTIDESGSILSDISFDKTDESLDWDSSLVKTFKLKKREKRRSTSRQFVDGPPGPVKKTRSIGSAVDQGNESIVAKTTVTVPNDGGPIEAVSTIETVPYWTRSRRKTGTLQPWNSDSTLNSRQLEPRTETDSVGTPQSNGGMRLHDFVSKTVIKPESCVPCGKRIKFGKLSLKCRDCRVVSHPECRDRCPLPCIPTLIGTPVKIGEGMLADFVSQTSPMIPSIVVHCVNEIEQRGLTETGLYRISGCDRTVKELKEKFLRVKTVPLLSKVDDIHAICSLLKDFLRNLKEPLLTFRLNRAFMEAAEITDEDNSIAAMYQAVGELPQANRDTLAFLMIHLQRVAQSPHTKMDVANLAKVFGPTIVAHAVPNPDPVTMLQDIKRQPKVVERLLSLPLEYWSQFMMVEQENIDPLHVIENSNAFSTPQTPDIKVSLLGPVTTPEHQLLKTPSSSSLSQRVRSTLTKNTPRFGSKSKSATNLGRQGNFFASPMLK

inhibition, inactive:
COc1ccccc1N1CCN(C2CCCN(Cc3ccc(Cl)cc3)C2)CC1 (stereo not given) -6.75%
Cc1ccc(C(C[N+](=O)[O-])c2c(N)n(C)c(=O)n(C)c2=O)cc1 (stereo not given) 5.58%
COc1ccc(Br)cc1C(C[N+](=O)[O-])c1c(N)n(C)c(=O)n(C)c1=O (stereo not given) 10.7%
COc1ccc(/C=C2/N=C3CCCCCN3C2=O)cc1OC 3.87%
COc1ccc(/C=C2\N=C3CCCCCN3C2=O)cc1OC -1.04%
O=C1/C(=C/c2ccncc2)N=C2CCCCCN12 3.48%
COc1ccc(/C=C2/N=C3CCCCCN3C2=O)cc1 4.99%
COCCn1c(SCC(=O)c2cccc(OC)c2)nnc1-c1ccco1 13.4%
CC(=O)Nc1ccc(NS(=O)(=O)c2c(Cl)cccc2Cl)cc1 5.14%
Cc1cc(C)n2c(SCC(=O)N(CC(C)C)c3c(N)n(CC(C)C)c(=O)[nH]c3=O)nnc2n1 5.05%
O=C(O)CCC(=O)Nc1cccc(C(=O)c2ccccc2)c1 8.75%
COc1cccc(OC)c1OCCCN1CCC(Cc2ccccc2)CC1 28%
OCc1ccccc1OCCCN1CCC(Cc2ccccc2)CC1 22.1%
N#CC1(NC(=O)CSc2nnc(Cc3ccccc3)o2)CCCCC1 -4.91%
CC1CC(C)CN(C(=O)c2ccc(CSc3nc4ccncc4[nH]3)cc2)C1 (stereo not given) 4.54%
COc1ccc(N2CCN(C(CNC(=O)C(C)C)c3ccc4c(c3)OCO4)CC2)cc1 (stereo not given) 26.1%
COc1ccc(N2CCN(C(CNC(C)=O)c3ccc4c(c3)OCO4)CC2)cc1 (stereo not given) 11.6%
COc1ccc(C(CNC(=O)c2cc(C)oc2C)N2CCOCC2)cc1 (stereo not given) -3.27%
COc1ccc(C(=O)NCC(c2ccc3c(c2)OCO3)N2CCN(c3ccc(OC)cc3)CC2)cc1 (stereo not given) 7.8%
COC(=O)NCC(c1ccc2c(c1)OCO2)N1CCN(c2ccccc2)CC1 (stereo not given) 6.79%
COc1ccc(C(CNC(=O)c2cc(F)c(F)c(F)c2F)N2CCOCC2)cc1 (stereo not given) 5.28%
COc1cccc(CC(=O)OCC(=O)NC2(C#N)CCCCC2)c1 6.74%
COc1ccc(N2CC(C(=O)OCC(=O)NCc3ccccc3)CC2=O)cc1 (stereo not given) -1.54%
C=CCn1c(SCC(=O)c2ccc(O)c(O)c2)nnc1-c1ccc(OC)cc1 8.3%
C=CCn1c(SCC(=O)c2ccc(O)c(O)c2)nnc1-c1ccccc1OC 19.4%
C=CCn1c(SCC(=O)O)nnc1-c1cccc(Cl)c1 -7.04%
C=CCn1c(SCC(=O)c2ccc(O)c(O)c2)nnc1-c1ccc(C)cc1 24.7%
O=C(COc1ccccc1F)NCc1nc2ccccc2[nH]1 10.2%
N#Cc1ccc(Cl)cc1NC(=O)COC(=O)[C@H](CCC(N)=O)NC(=O)c1ccc(F)cc1 -1.8%
C[C@H](O)CNC(=O)c1[nH]cnc1C(=O)Nc1ccc(CNC(=O)OC(C)(C)C)cc1 13.6%
COc1ccc(N2CCN(c3ccc(C(=O)O)cc3[N+](=O)[O-])CC2)cc1 25.5%
CC(=O)c1ccc(N2CCN(c3ccc(C(N)=O)cc3[N+](=O)[O-])CC2)cc1 6.37%
COC(C[C@@H]1O[C@@H]1C(=O)COCc1ccccc1)OC 2.07%
O=C(NCCCn1ccnc1)c1cccc(S(=O)(=O)Nc2ccc(Br)cc2)c1 -2.05%
CSc1nc2c(c(=O)[nH]c(=O)n2C)n1Cc1ccccc1 2.19%
Cn1c(=O)[nH]c(=O)c2c1nc(N)n2Cc1ccccc1 5.45%
CNc1nc2c(c(=O)n(C)c(=O)n2C)n1CCCc1ccccc1 10.2%
CNc1nc2c(c(=O)[nH]c(=O)n2C)n1CCCc1ccccc1 16.1%
Cn1c(=O)c2c(nc(Br)n2CCCc2ccccc2)n(C)c1=O 8.11%
CSc1nc2c(c(=O)[nH]c(=O)n2C)n1CCCc1ccccc1 5.17%
COc1ccc(CCn2c(O)cc3nn(-c4nc5ccccc5s4)c(=O)c-3c2C)cc1 20.6%
Cc1ccc(C)c(S(=O)(=O)NCC(=O)NCc2ccco2)c1 1.96%
CC(C)Oc1ccc(C2NC(=O)c3ccccc3O2)cc1 (stereo not given) 4.5%
CC1CCCN(C(=O)C(=O)Nc2ccc3nc4n(c(=O)c3c2)CCCCC4)C1 (stereo not given) 7.24%
Cc1noc(NC(=O)c2cccc(Cl)c2Cl)c1C#N 6.81%
N#Cc1cccc(NC(=O)CSc2sc3c(O)cc(=O)[nH]c3c2C#N)c1 18.4%
NS(=O)(=O)c1ccc(NC(=O)CN2C(=O)CCC2=O)cc1 6.61%
CC1CN(C(=O)N2c3ccccc3Sc3ccccc32)C(C)CC1=O (stereo not given) 5.35%
O=C(CSc1ccccc1)NCC(c1ccco1)N1CCCCC1 (stereo not given) 3.84%
CN1OC[C@@H]2CN[C@H](c3ccc(-c4cccc(F)c4)cc3)C[C@@H]21 15.6%
Cc1nn2cc(-c3ccc(Cl)cc3)nc2s1 -6.27%
Cc1nn2cc(-c3ccc(-c4ccccc4)cc3)nc2s1 11.1%
CC(C)C(=O)N1CCN(c2ccc(NC(=O)c3ccc4c(c3)OCCO4)cc2)CC1 5.03%
Cc1nn(-c2ccccc2)c(Cl)c1/C=N/O 9.11%
Cc1nn(-c2ccccc2)c(C)c1/C=N/O 12.2%
Cc1ccc2nc(C)c(C(=O)N/N=C/c3ccco3)cc2c1 3.04%
CCN(C[C@H]1N[C@@](C)(C(=O)OC)[C@H]2C(=O)N(C)C(=O)[C@@H]12)C(=O)c1ccccc1 6.04%
CC(=O)N(C1=C(N)C(=O)c2ccccc2C1=O)c1ccccc1 9.97%
CC(=O)N(C1=C(N2CCOCC2)C(=O)c2ccccc2C1=O)c1ccc(C(=O)O)cc1 -12.8%
CSc1ccc(NC(=O)CSc2nc3[nH]c(=O)cc(O)c3s2)cc1 11.1%
